Compound activity: PubChem, several laboratories
Only a selection was taken, and hits are over-represented in it overall.
AMPAR-TARP mod = modulators of AMPA receptor GluA2-stargazin complexes | O88602+P19491 | HEK293 GluA2+stargazin, membrane potential dye (FDSS), glutamate EC50; hits were called plate by plate, in both directions | calls only at 30 µM | 3.5% of 40,000 active | AID 1259245;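 active = any of four per-well response measures lying three or more SD from its plate-wide compound average, in either direction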
GIRK2 act = GIRK2 channel activators by thallium flux; P48051; HEK293 GIRK2/NPY4 cells, thallium flux fluorescence; activation (% efficacy), % for hits at 37.5 µM; 34,000 tested, under 10 active; AID 1259324;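 active = primary screen hit, no activity in plain HEK293 cells, and in GIRK2-only cells above 5% efficacy rising with concentration; inactive = the rest, including fluorescent compounds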;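 note: efficacy is normalized control-subtracted fluorescence 15 s after thallium addition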
Target sequence (P48051 whole entry, looked up): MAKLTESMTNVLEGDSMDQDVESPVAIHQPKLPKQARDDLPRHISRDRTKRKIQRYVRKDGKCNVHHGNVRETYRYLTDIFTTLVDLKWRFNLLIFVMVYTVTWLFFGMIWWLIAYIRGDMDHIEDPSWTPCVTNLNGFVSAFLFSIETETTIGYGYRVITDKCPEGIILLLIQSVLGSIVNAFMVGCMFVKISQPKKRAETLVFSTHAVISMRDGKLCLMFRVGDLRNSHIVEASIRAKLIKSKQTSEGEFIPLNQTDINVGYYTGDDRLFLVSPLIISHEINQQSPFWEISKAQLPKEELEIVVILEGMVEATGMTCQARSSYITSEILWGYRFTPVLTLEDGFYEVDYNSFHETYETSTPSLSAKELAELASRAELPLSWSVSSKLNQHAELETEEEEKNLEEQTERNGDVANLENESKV
Active calls of the source: *; i = inactive; x = not tested or not shown; + = active, no number; ! = repeats disagree.

SMILES | AMPAR-TARP mod | GIRK2 act
O=C(Nc1ccc([N+](=O)[O-])cc1)C(=O)N1CCC(O)CC1 | i | x
Cc1cc(C)n(CC2CCN(C(=O)CC(c3ccccc3)c3ccccc3)CC2)n1 | i | i
COc1cccc(C(=O)Nc2nnc(-c3cc(OC)c(OC)c(OC)c3)o2)c1 | + | x
Cc1c(Cl)cccc1S(=O)(=O)NCC(O)c1ccc(C(F)(F)F)cc1 (stereo not given) | + | i
CCc1ccc(NCc2cc3ccc(OC)cc3n(CC(=O)Nc3ccccc3F)c2=O)cc1 | i | x
O=C(CSc1ccc(F)cc1)NCCc1csc2nc(-c3cccc(F)c3)nn12 | i | i
COc1ccc(-c2cc(CC(=O)NCCc3c[nH]c4ccccc34)no2)cc1 | i | i
CCc1cc(=O)[nH]c(SCc2nc(-c3ccc(OC)cc3OC)no2)n1 | i | i
Cc1cccc(NC(=O)c2cc3c(=O)n(C)c(=O)n(C)c3s2)c1C | i | i
O=C(c1ccc2c(c1)OCCO2)N(Cc1ccncc1)c1nc2c(F)cccc2s1 | i | i
CSc1nn(CC(=O)NCc2ccc3c(c2)OCO3)c(N)c1-c1nc(-c2ccccc2)no1 | i | i
O=C(/C=C\c1ccccc1)N1CCN(c2nccn2-c2cccc(Cl)c2)CC1 | i | i
O=C(/C=C/c1ccc([N+](=O)[O-])cc1)N(CCN1CCOCC1)c1nc2ccccc2s1 | i | x
Cc1ccc(NC(=O)C(=O)N2CCN(c3cccc(Cl)c3)CC2)c([N+](=O)[O-])c1 | i | x
COc1ccccc1-c1ccc(=O)n(Cc2cccc3ccccc23)n1 | i | i
O=S(=O)(N1CCOCC1)n1c(Cc2ccccc2)nc2ccccc21 | + | i
Cn1c(=O)c2c(nc(N=Nc3c(O)[nH]c4ccccc34)n2CCc2ccccc2)n(C)c1=O | i | x
Cc1ccc(S(=O)(=O)NCCn2nc(C)c(Cl)c2C)cc1C | + | i
Cc1cccc(NC(=O)c2ccc(S(=O)(=O)NCc3cccnc3)o2)n1 | i | i
COC(=O)c1ccc2c(=O)n(Cc3ccc(C(=O)NC4CCCC4)cc3)c(=S)[nH]c2c1 | i | i
COc1ccccc1CNc1nc2ccccc2nc1NS(=O)(=O)c1ccccc1 | + | x
O=C(CCCS(=O)(=O)c1ccc(Cl)cc1)Nc1ccc([N+](=O)[O-])cc1 | + | x
Cc1ccc(NC(=O)C(=O)NCC(c2ccccc2)N(C)C)c([N+](=O)[O-])c1 (stereo not given) | i | i
COc1ccc(-n2c(COc3ccc4c(c3)OCO4)nnc2SCC(=O)c2ccccc2)cc1 | i | x
CC1CCN(CC(O)COCCOc2ccc(Cl)cc2)CC1 (stereo not given) | + | x
SMILES | AMPAR-TARP mod | GIRK2 act
O=C(CSc1nc(-c2ccccc2)nc2c1CCCC2)N1CCOCC1 | + | x
COc1ccc(S(=O)(=O)Nc2nc(C(=O)Nc3ccc(OC)c(OC)c3)cs2)cc1 | i | i
COc1ccc(-c2nn(C)c(=O)c3ccccc23)cc1CNC(=O)COc1cccc(C)c1 | + | x
COc1cccc2sc(N(CCN(C)C)C(=O)c3cc(C)n(C)n3)nc12 | + | i
COc1cc(COCC2CCN(C(=O)CC(c3ccccc3)c3ccccc3)CC2)cc(OC)c1 | i | i
COc1cc(S(=O)(=O)Nc2ccc(-c3cn4cccc(C)c4n3)cc2)c(OC)cc1C | + | x
Cn1c(=O)c2cc(C(=O)NCCC(c3ccccc3)c3ccccc3)sc2n(C)c1=O | i | i
COc1ccc(N2CCN(CCn3c(C)c(C)n4c5c(=O)[nH]c(=O)n(C)c5nc34)CC2)cc1 | i | x
COc1ccc(C2(CNC(=O)c3ccc(Cl)c(Cl)c3)CCOCC2)cc1 | + | x
COc1ccc2sc(N(CCN3CCOCC3)C(=O)CSc3ccc(C)cc3)nc2c1 | i | i
Cc1ccc(C(CNC(=O)Cc2cccc3ccccc23)N(C)C)cc1 (stereo not given) | + | i
Cc1nnc2ccc(N3CCN(C(=O)NCc4ccccc4)CC3)nn12 | i | i
COc1ccc(Cl)cc1NC(=O)Nc1cc(N2CCCS2(=O)=O)ccc1OC | + | i
CC(C)(C)C(O)CCNC(=O)C(=O)NC1CC1 (stereo not given) | i | i
COc1cc(OC)cc(C(=O)Nc2cccc(-c3cn4nc(OC)ccc4n3)c2)c1 | i | i
CC(C)(C)c1ccc(OC(=O)N2CCOCC2)cc1 | i | x
O=C(Cc1cc(-c2ccc3c(c2)OCO3)on1)NCc1cccs1 | i | i
CCc1ccc(S(=O)(=O)NCC2COC3(CCCCC3)O2)s1 (stereo not given) | i | i
CC1CC(C)CN(Cc2nc3c(c(=O)n(C)c(=O)n3C)n2CC(=O)C(C)(C)C)C1 (stereo not given) | + | i
CCOc1cn(-c2ccc(F)cc2)nc1C(=O)NCCOC | i | i
CCOCCSc1ccnc2c1c(=O)n(C)c(=O)n2C | + | x
C=CCN1C(=O)SC(CC(=O)Nc2ccc(NC(C)=O)cc2)C1=O (stereo not given) | i | i
Cc1cc(C)cc(OCC(=O)Nc2ccc(S(N)(=O)=O)cc2)c1 | i | i
Cc1c(C)n2c3c(=O)n(CC(N)=O)c(=O)n(C)c3nc2n1C1CCCCC1 | + | x
C#CCOCC(O)CN1CCN(c2ccc(F)cc2)CC1 (stereo not given) | i | i
SMILES | AMPAR-TARP mod | GIRK2 act
CN1CC(c2nc3ccccc3n2Cc2ccccc2F)CC1=O (stereo not given) | i | x
O=C(Cc1csc2nc(-c3ccccc3)cn12)NC1CCCCCC1 | i | i
CCN1C(=O)N(c2cc(C)ccc2C)C2CS(=O)(=O)CC21 (stereo not given) | i | i
Cc1ccnc(NC(=O)c2ccc(=O)n(Cc3cccc([N+](=O)[O-])c3)c2)c1 | + | i
O=C(CSc1nccn(-c2ccc(Cl)cc2)c1=O)Nc1ccc(F)cc1F | + | x
O=S(=O)(NCC1COC2(CCCCC2)O1)c1cc(F)ccc1F (stereo not given) | + | i
CC1(C)CS(=O)(=O)N(c2ccc(Cl)c(C(=O)NC3CCCC3)c2)C1=O | i | i
Cc1nc(N2CCN(CCO)CC2)nc(N2CCCCC2)c1[N+](=O)[O-] | i | i
Cc1ccc(C)c(S(=O)(=O)N2CCN(c3ccc4nnc(-c5ccco5)n4n3)CC2)c1 | i | i
CN(Cc1nc2ccccc2n1Cc1cccc(Cl)c1)C(=O)c1ccco1 | x | i
O=C(Cc1ccc(NC(=O)C2CC(=O)N(c3ccccc3)C2)cc1)NC1CC1 (stereo not given) | i | i
COc1ccc(OC)c(-c2ccc(=O)n(Cc3ccc(Cl)cc3Cl)n2)c1 | i | i
NC(=O)CSc1nc(-c2ccccc2)c(NC(=O)CCCc2ccccc2)s1 | + | i
CCOC(=O)N1CCc2c(sc(NC(=O)C(C)(C)C)c2-c2nc3ccccc3s2)C1 | i | x
Cc1ccc(Cl)cc1-n1nnnc1SCC(=O)NC(C)C | i | i
COc1cc2cc(CNc3ccccc3)c(=O)n(CC(=O)Nc3ccc4c(c3)OCO4)c2cc1OC | + | x
CCN1CCc2c(sc(NC(=O)c3cc4ccccc4o3)c2-c2nc3ccccc3s2)C1 | i | x
CCc1c(C#N)c(SCCC(=O)NCc2ccc3c(c2)OCO3)nc2c1C(=O)CC(C)(C)C2 | i | i
COc1ccc(CCNC(=O)COc2ccc(C(C)C)c(C)c2)cc1OC | + | i
CCc1c(C#N)c(SCC(=O)NCc2ccc3c(c2)OCO3)nc2c1C(=O)CC(C)(C)C2 | + | i
COc1ccc2nc(-c3ccc(C)c(NS(=O)(=O)c4ccc(C)s4)c3)cn2n1 | + | i
